This passage reports growth inhibition results from PubChem BioAssay (NCI).

Test [1] can be described thus: NCI Yeast Anticancer Drug Screen. Data for the rad50 strain (AID 155).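 Further: 0% = growth of vehicle-only cultures of the same strain.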 Conditions: S. cerevisiae rad50 strain growth inhibition; at 50.0 µM; active compounds read high. Put shortly:
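Inhibition values express reduced yeast growth in compound-treated cultures relative to vehicle-treated controls.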

The nature of test [2]: NCI Yeast Anticancer Drug Screen. Data for the mec2-1 strain (AID 157). Conditions: S. cerevisiae mec2-1 strain, at 50.0 µM, active compounds read high. Put shortly:
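Vehicle-treated cultures served as reference for growth inhibition of compound-exposed mec2-1 yeast.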

Test [3] in a line: NCI Yeast Anticancer Drug Screen. Data for the sgs1 mgt1 strain (AID 161).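 Further: 0% = growth of cultures given vehicle only.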 Conditions: S. cerevisiae sgs1 mgt1 strain, at 50.0 µM, active compounds read high. Put shortly: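 Inhibition of yeast growth, normalised to vehicle-treated controls, is reported for a strain bearing genetic alterations in DNA damage repair.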
The nature of test [4]: NCI Yeast Anticancer Drug Screen. Data for the cln2 rad14 strain (AID 165).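 Further: 0% = growth equal to vehicle treated cultures.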 Particulars: S. cerevisiae cln2 rad14 strain, at 50.0 µM, active compounds read high. Put shortly:
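Each compound was tested on cln2 rad14 yeast. Inhibition of growth was calculated against vehicle-exposed controls.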

The nature of test [5]: NCI Yeast Anticancer Drug Screen. Data for the bub3 strain (AID 167). Conditions: S. cerevisiae bub3 mutant strain, at 50.0 µM, active compounds read high. Put shortly: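 Steps: expose the mutant yeast strain to compound; grow alongside vehicle-treated cultures; measure growth; express inhibition against the vehicle cultures.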
Test [6] in a line: NCI Yeast Anticancer Drug Screen. Data for the mlh1 rad18 strain (AID 175). Conditions: S. cerevisiae mlh1 rad18 strain growth inhibition; at 50.0 µM; active compounds read high. Put shortly: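 Vehicle-treated cultures served as the reference for growth inhibition in a yeast strain carrying DNA damage repair alterations exposed to each compound.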

Molecules are shown by their SMILES. About 79,000 compounds went through this panel and 15% of them were active in at least one assay; those are over-represented in the sample as a whole. Unmarked numbers belong to inactive results. Calls of active or inactive are those of the source. No stated cut-off is given here; in the data, active means growth inhibition above about 70%; inactive means the rest.

For `CN(C)c1ncnc2nc[nH]c12`, the growth inhibition was -14.6% in test [1]; 0.7% in test [2]; -6.1% in test [3]; -14.4% in test [4]; -2.6% in test [5]; 16.3% in test [6].
In the case of `COc1cc(C2C3=C(COC3=O)Oc3cc4c(cc32)OCO4)cc(OC)c1OC(C)=O` (stereo not given), the growth inhibition was -15.5% in test [1]; -22.9% in test [2]; 1.55% in test [3]; 16.1% in test [4]; -8.3% in test [5]; -2.5% in test [6].
For the molecule `Cn1[nH]c(=O)c2ncccc2c1=O`, the growth inhibition in test [1] was -4.7%; in test [2], -10.1%; in test [3], -13.5%; in test [4] it was -87.8%; in test [5], -10.3%; in test [6], 4.95%.
In the case of `C=C[C@]1(C)CC(=O)C(C(C)C=O)[C@]12C(=O)Oc1cccc(C)c1C2=O` (stereo not given in full), the growth inhibition in test [1] is 63.9%; in test [2], 85.5% (active); in test [3], 79% (active); in test [4] it was 58.1%; in test [5], 71.8% (active); in test [6], 86.7% (active).
In the case of `CC1(C)[C@H](C(=O)O)CC[C@]1(C)C(=O)O`, the growth inhibition in test [1] is 9.9%; in test [2], -13.1%; in test [3], 1.05%; in test [4], 19.2%; in test [5], -0.7%; in test [6] it was 11.4%.
Take `Brc1ccc2c(c1)C1(c3cc(Br)ccc3-2)c2cc(Br)ccc2-c2ccc(Br)cc21`: the growth inhibition in test [1] is 2.45%; in test [2] it was -5.9%; in test [3], -13.7%; in test [4], 22.7%; in test [5] it was 5.25%; in test [6], 3.95%.
On to `CCCC(=O)OCC1OC(n2cc(F)c(=O)[nH]c2=O)CC1O` (stereo not given), for which the growth inhibition in test [1] is 14.2%; in test [2] it was -4.2%; in test [3] it was 5.65%; in test [4], 9.7%; in test [5], 6.65%; in test [6], -27.4%.
With `NS(=O)(=O)c1cc(C(=O)O)c(O)c2ccccc12`, the growth inhibition is 9.85% in test [1]; 3.3% in test [2]; 1.15% in test [3]; -23.8% in test [4]; 6.6% in test [5]; 15.6% in test [6].
For `COC(=O)C1=C(C(=O)OC)SC(=C2C3=C(SC(C(=O)OC)=C(C(=O)OC)S3)c3ccccc32)S1`, the growth inhibition was 31.1% in test [1]; -2.15% in test [2]; 21.9% in test [3]; 18.9% in test [4]; -4.6% in test [5]; 21.2% in test [6].
As to `CC1=CCC(CC(=O)O)C1(C)C` (stereo not given), the growth inhibition is 10.2% in test [1]; 2.05% in test [2]; -2.85% in test [3]; 4.3% in test [4]; 6.55% in test [5]; -5% in test [6].
For `COc1ccccc1N=Nc1c(O)n(-c2ccccc2OC)c(=S)n(-c2ccc(I)cc2)c1=O`, the growth inhibition in test [1] is 96% (active); in test [2], 96.2% (active); in test [3], 96% (active); in test [4] it was 92.8% (active); in test [5] it was 95.2% (active); in test [6], 96.7% (active).
Regarding `CC1(C)C(N2CCOCC2)CS1(=O)=O` (stereo not given), the growth inhibition was 1.75% in test [1]; -5.2% in test [2]; -1.5% in test [3]; -24.2% in test [4]; -15.7% in test [5]; 3.25% in test [6].
On to `CC1OC(n2cc(F)c(=O)[nH]c2=O)CCC1O` (stereo not given), for which the growth inhibition in test [1] is 7%; in test [2], 10.2%; in test [3], 33.2%; in test [4], -10.1%; in test [5] it was -29.2%; in test [6], -60.5%.
`Cc1cc2c(cc1Cl)SC(NNC(=O)c1ccccc1)=NS2(=O)=O`: the growth inhibition in test [1] is -44.9%; in test [2], -31.7%; in test [3], -43.8%; in test [4] it was -42.2%; in test [5] it was -31.1%; in test [6], -38.2%.
As to `O=C(NCCNC(=O)c1cc(Cl)cc(Cl)c1O)c1cc(Cl)cc(Cl)c1O`, the growth inhibition was -1.35% in test [1]; 11.4% in test [2]; 9.3% in test [3]; -18.4% in test [4]; -4.9% in test [5]; 21.8% in test [6].
In the case of `O=C1CC2CC1C1C(=O)OC(=O)C21` (stereo not given), the growth inhibition in test [1] is -6.8%; in test [2] it was 5.95%; in test [3], -6.7%; in test [4], -1.6%; in test [5] it was -6.9%; in test [6], -8.6%.
On to `COc1ccc(/C=[N+](\[O-])c2ccccc2)cc1` (tested in a mixture with another compound), for which the growth inhibition in test [1] is -2%; in test [2], 8.2%; in test [3], 4.1%; in test [4], 0.4%; in test [5], -10.8%; in test [6], 8.35%.
Regarding `N#Cc1nccc2ccccc12`, the growth inhibition in test [1] was 12.2%; in test [2], -13.3%; in test [3], -13.1%; in test [4] it was -29.1%; in test [5], -1.4%; in test [6], -13.4%.
On to `O=C(Nc1cccc(Cl)c1)c1ccc(Cl)cc1`, for which the growth inhibition in test [1] is 2.95%; in test [2] it was 24.2%; in test [3], 7.75%; in test [4] it was -12.9%; in test [5] it was 26.7%; in test [6] it was 4.3%.
On to `N#[N+]c1ccc2c(c1)C(=O)c1ccccc1-2`, for which the growth inhibition was 3.2% in test [1]; 0.05% in test [2]; -0.6% in test [3]; -46.2% in test [4]; 8.6% in test [5]; -6.65% in test [6].
